# In PubChem BioAssay AID504444 (National Center for Advancing Translational Sciences (NCATS), 2011):
# Out of some 360,000 compounds screened, about 7,500 (2.1%) were called active. Roughly 20% stayed inconclusive and do not appear here. The entries come from a sample that favours actives as a whole. Unmarked numbers belong to inactive results. Calls come from the whole dose curve; as a rule, active = well fitted inhibition curve with a large enough effect; inconclusive = small, poorly fitted or top-dose-only effect, or effect the other way; inactive = flat fitted curve, though single readings scatter.
# Experiment: Nrf2 qHTS screen for inhibitors; note: nearly all actives have a fitted effect of over 60% in size
# Conditions: A549 ARE-Fluc reporter, luciferase luminescence, 18-24 h; series mostly up to 46 µM; activity change, negative = inhibition: at the top concentration
# How it was run: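 A549 ARE_Fluc cells, 5000/well, 5% FBS OPTI-MEM; compounds in dose-response, 18-24 h at 37 °C/5% CO2; CellTiter-Fluor viability read (Ex 405/Em 525), then BugLite luciferase luminescence = Nrf2 activity.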
# % is set by controls: 0 for no effect and ±100 for the full control effect; potency is the fitted concentration of half-maximal effect.
SMILES,Potency,"activity change, negative = inhibition"
COc1ccccc1N1CC(C(=O)Nc2ccc(S(=O)(=O)N3CCOCC3)cc2)CC1=O (centres undefined),–,2.1%
CC[C@@]1(C(=O)OC)N[C@H](CN(C)C(C)=O)[C@@H]2C(=O)N(C)C(=O)[C@@H]21,–,-0.744%
CCS(=O)(=O)c1nc(S(=O)(=O)c2ccc(C)cc2)c(NCc2ccc(Cl)cc2)s1,–,-1.83%
CCc1ccccc1NC(=O)Cn1c(=O)n(CC2CCC(C(=O)NCCc3ccccc3)CC2)c(=O)c2ccccc21 (centres undefined),–,15.4%
CC1Cc2ccccc2N1S(=O)(=O)c1cccc(C(=O)NCC(c2ccco2)N2CCCC2)c1 (centres undefined),–,2.2%
O=C(N[C@H]1C/C=C\C(c2ccc(F)cc2)N(Cc2ccccc2)C(=O)C1)OCC1c2ccccc2-c2ccccc21 (some centres undefined),–,4.03%
CC1(C)O[C@@H]2CC3C4C[C@H](F)C5=CC(=O)C=CC5(C)C4C(O)CC3(C)[C@]2(C(=O)CO)O1 (some centres undefined),0.0046 µM (active),–
C=CC(=O)Nc1ccc(Nc2ccnc(Nc3ccc(N4CCN(C)CC4)cc3)n2)cc1,14.6 µM (active),–
O=S(=O)(c1ccc(SCc2ccc(Br)cc2)nc1)N1CCOCC1,–,-4.56%
CC(C)c1ccc(S(=O)(=O)Nc2ccc(O)c(Sc3nc4ccccc4s3)c2)cc1,–,9.38%
CN(CCc1ccccc1)C(=O)c1cccc(NC(=O)Cc2cccc(NC(=O)C3CCCN(C(=O)CCc4ccccc4)C3)c2)c1 (centres undefined),23.1 µM (active),–
CCOC(=O)c1cnc(SCC(=O)Nc2cccc(OC)c2)nc1N,25.9 µM (active),–
CCN(C(=O)c1ccc(Br)cc1)c1ccccc1,–,-12.2%
CCOC(=O)Cc1csc(NC(=O)Nc2ccccc2)n1,–,5.68%
CCCNS(=O)(=O)c1ccc(CCC(=O)N2CCCC2)cc1,–,-0.614%
COc1ccc2c(c1)c(N1CCCC1=O)c(C(=O)Nc1ccccc1C(F)(F)F)n2C,–,25.9%
Cc1ccc(-n2cnc3ncnc(-c4ccccc4)c32)cc1,–,-5.91%
CC(C)C(NS(=O)(=O)c1cccs1)C(=O)Nc1nc(C(C)(C)C)cs1 (centres undefined),18.4 µM (active),–
CCn1cc2nc(SCc3cccc(F)c3)n(CCc3ccccc3)c(=O)c2n1,23.1 µM (active),–
O=C(CCn1c(=O)[nH]c2ccccc2c1=O)NCCCN1CCN(c2cccc(Cl)c2)CC1,–,-0.871%
CCOc1ccccc1NC(=O)COc1ccc(S(=O)(=O)N2CCCC2)cc1,–,8.32%
Cc1ccc(-c2nnc3ccc(SCC(N)=O)nn23)cc1,–,-2.48%
Cc1ccc(C(=O)NNC(=O)c2ccncc2)cc1S(=O)(=O)N1CCCCC1,–,-7.77%
Cn1c(=O)[nH]c(=O)c2c1nc(NCCc1ccccc1)n2Cc1ccc(F)cc1,–,-17.7%
CC(=O)c1c(C)[nH]c(C(=O)OCC(=O)Nc2c(C)cccc2C)c1C,13 µM (active),–

SMILES,Potency,"activity change, negative = inhibition"
CCN1CCN(CCNC(=O)c2ccc(/C=C3/Sc4ccccc4N(Cc4cccc(C)c4)C3=O)cc2)CC1,–,6.25%
Nc1ccc2c(c1)C(=Cc1cccnc1)c1ccccc1-2,–,22.3%
COc1ccc(C2=NC3(CCCCC3)N(CC(=O)Nc3ccc(C(C)C)cc3)C2=O)cc1,–,-25.8%
CC(C)=C1SC(N2CCN(c3cccc(C)c3)CC2)=NC1=O,23.1 µM (active),–
Cc1ccc(-n2ncc3c2CCCC3NC(=O)c2cnccn2)cc1C (centres undefined),20.6 µM (active),–
COC[C@@H]1NS(=O)(=O)c2ccc(Br)cc2O[C@H]1c1ccccc1,–,5.28%
CCOc1ccc(N(CC(=O)Nc2ccccc2F)S(=O)(=O)c2c(C)[nH]c(=O)[nH]c2=O)cc1,–,4.6%
OCC(O)C1OCOC(C(O)CO)C1O (centres undefined),–,-10.3%
CC(=O)Nc1ccc(S(=O)(=O)Nc2nc(-c3ccc(C(C)(C)C)cc3)cs2)cc1,–,12.6%
Cc1cccc(NC(=O)CSc2nc(-c3ccco3)cc(C(F)(F)F)n2)c1C,–,6.45%
CCCCCn1c(=O)[nH]c2cc(C(=O)NCCN(C)CCCC)ccc2c1=O,–,7.46% [at 9.27 µM]
Cc1nc2ccn(Cc3cccnc3)c(=O)c2cc1C(=O)N1CCN(c2ccccc2F)CC1,–,20.3%
O=c1c2ccccc2n(Cc2cccc(Cl)c2)c(=O)n1Cc1ccccc1,–,-5.53% [at 9.27 µM]
CCC1(C)Cc2c(sc3nc4n(c(=O)c23)CCCS4)CO1 (centres undefined),–,1.02%
CC(=O)N1c2ccc(S(=O)(=O)N3CCC(C(=O)NCc4ccc(F)cc4)CC3)cc2CC1C (centres undefined),–,-24.8%
CC(=O)OCC1(O)CC23CCC4c5ccoc5CCC4(C)C2CCC1C3 (centres undefined),–,-16.8%
O=C(Nc1cccc(S(=O)(=O)N2CCCC2)c1)c1cncc(Br)c1,–,-20.7%
COc1ccc(Cl)cc1NC(=O)COC(=O)c1ccc(Br)o1,–,16.4%
CCNS(=O)(=O)c1ccc(CCC(=O)N2CCN(c3ccc(OC)cc3)CC2)cc1,–,0.623%
COC(=O)c1ccc(N2CCOCC2)c(NC(=O)c2ccc3c(c2)OCCO3)c1,–,3.57%
Cn1c(SCC(=O)N2CCCc3ccccc32)nc2ccccc2c1=O,18.4 µM (active),–
Cc1nc2ccccc2c(-c2ccccc2)c1C(=O)c1ccccc1,23.1 µM (active),–
Cc1ccc(-c2noc(CSc3nnc(-c4ccc(Cl)cc4)n3C)n2)cc1,–,-23.8%
O=C(CSc1ncnc2scc(-c3ccccc3)c12)NCc1ccc2c(c1)OCO2,–,-28.7%
